Molecules are shown by their SMILES. Among all 190,000 compounds or so, about 810 (0.43%) were called active. What follows is part of a selection rich in actives, with near analogues and random picks from the rest. A number with no mark means an inactive call. No stated cut-off is given here; in the data, active means inhibition above about 50%; inactive means the rest.

Sequence of Mannose-6-phosphate isomerase (Homo sapiens) (P34949 whole entry, looked up): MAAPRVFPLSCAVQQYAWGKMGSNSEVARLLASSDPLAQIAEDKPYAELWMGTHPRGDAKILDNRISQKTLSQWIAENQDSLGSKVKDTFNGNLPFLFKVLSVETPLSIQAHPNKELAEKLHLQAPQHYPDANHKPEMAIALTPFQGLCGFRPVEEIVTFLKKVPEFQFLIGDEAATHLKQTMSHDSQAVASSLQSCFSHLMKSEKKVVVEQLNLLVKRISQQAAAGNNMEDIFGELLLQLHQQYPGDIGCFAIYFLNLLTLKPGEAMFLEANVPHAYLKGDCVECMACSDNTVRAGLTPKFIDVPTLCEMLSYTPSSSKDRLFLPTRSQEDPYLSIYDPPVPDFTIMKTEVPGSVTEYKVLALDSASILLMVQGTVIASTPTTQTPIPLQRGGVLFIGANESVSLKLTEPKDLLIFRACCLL

The test concerns the target Mannose-6-phosphate isomerase (Homo sapiens) (UniProt P34949). Description: MPI enzyme activity inhibition – biochemical, fluorescence intensity, coupled assay, primary screen (AID 1209).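 Further: plate controls were DMSO vehicle for no effect and wells lacking substrate for full effect.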 The following applies: purified PMI enzyme, at 20 µM, stronger effect = higher value.
Broadly, the inhibition is the change of the read-out against control, counted positive when it falls. Consider `Cc1ccc2cc(C=O)c(Cl)nc2c1`, for which the inhibition is 37.4%.

For `O=C(COC(=O)CCOc1ccccc1)Nc1ncc(Cl)cc1Cl`, the inhibition was -1%.

`O=C(N1CCCCCC1)n1c(Cc2ccccc2)nc2ccccc21`: the inhibition was -0.4%.

Take `C/C(=N\NC(=O)c1ccc([N+](=O)[O-])cc1)c1c(O)cc(C)oc1=O`: the inhibition is -40.7%.

`Cc1cc(C)n(CC(=O)N/N=C/c2ccc3c(c2)OCO3)n1`: the inhibition was 12.1%.

Turning to `Cc1c(NC(=O)c2ccc(C(C)(C)C)cc2)cccc1[N+](=O)[O-]`, the inhibition is 7.4%.

With `O=C1NC(=O)C(Nc2cccc3ccccc23)S1` (configuration not stated), the inhibition was -0.5%.

For `N#Cc1c(N2CCCC(O)C2)nc(N)c2c(N)nc3c(c12)CC(=O)N3C12CC3CC(CC(C3)C1)C2` (configuration not stated), the inhibition is 64.7% (active).

`N#CCCN(C(=O)CSc1ccc2c(c1)OCCO2)c1ccccc1`: the inhibition is 3.1%.

With `COCCNC(=S)Nc1cc(S(=O)(=O)N2CCOCC2)ccc1N1CCCCC1`, the inhibition was 63.1% (active).

`CC(C)CC(=O)Nc1cccc(NC(=O)CC(C)C)n1`: the inhibition was -6.8%.

With `NNC(=O)c1cc(O)c(O)c(O)c1`, the inhibition is 51.2% (active).

Turning to `Cc1cc(C)c(C#N)c(SCc2[nH]nc3c2C(c2ccc(F)cc2)C(C#N)=C(N)O3)n1` (configuration not stated), the inhibition was 12.8%.

On to `Cc1cc2n(n1)SC(Nc1cc(Cl)ccc1Cl)N2` (configuration not stated), for which the inhibition is 19.6%.

Take `CC12CCC3(CO)COC(c4ccccc4O1)C2C3` (configuration not stated): the inhibition was 3.4%.

On to `O=C(N/N=C/c1ccc(N2CCOCC2)o1)c1cccc([N+](=O)[O-])c1`, for which the inhibition is 79% (active).

`O=C1c2ccccc2C(=O)N1Cc1nc2ccccc2o1`: the inhibition was -0.5%.

For the molecule `COc1c(Cl)cnn(-c2ccc(Cl)c(Cl)c2)c1=O`, the inhibition is -2.9%.

Consider `Cc1ccc(C(=O)Nc2sc(C)c(C)c2C(=O)c2ccccc2)cc1`, for which the inhibition was 50.2% (active).

On to `CCO[C@H]1OC(C(=O)N2CCN(Cc3ccc4c(c3)OCO4)CC2)=C[C@@H](c2ccccc2)[C@@H]1CCCO`, for which the inhibition was 7.5%.

As to `O=C(CCc1ccccc1)Nc1cc(C(=O)O)cc(C(=O)O)c1`, the inhibition was -2%.

Regarding `O=C1NC(=Nc2ccc(Cl)cc2)/C(=C/c2ccco2)S1`, the inhibition is 1.4%.

With `O=C(CSc1nc(-c2ccccc2)nc2ccccc12)Nc1cccc(C(=O)O)c1`, the inhibition was 20.6%.

`O=C(Nc1cccc(S(=O)(=O)Nc2ccccc2F)c1)c1ccc2ccccc2n1`: the inhibition is 70.4% (active).

For `COc1ccc(C2c3c(oc4ccc(C)cc4c3=O)C(=O)N2c2cc(C)ccn2)cc1OC` (configuration not stated), the inhibition is 30.5%.

In the case of `O=C(/C=C/c1ccccc1)Nc1cccc(S(=O)(=O)Nc2ccccc2F)c1`, the inhibition is 66.1% (active).

With `O=C(NCCN1CCOCC1)NC1(C(F)(F)F)Oc2ccc(Cl)cc2O1` (configuration not stated), the inhibition was 60.2% (active).

Consider `CCCN1CCCc2ccccc21`, for which the inhibition is -40.1%.

`O=C1/C(=C/c2cccc([N+](=O)[O-])c2)CCc2ccccc21`: the inhibition is 14.1%.

For `CCOC(=O)N1CCC(Nc2c(N3CCN(c4cccc(C(F)(F)F)c4)CC3)c(=O)c2=O)CC1`, the inhibition is -9.4%.

With `Cc1cc(C)n(-c2cc(N3CCN(S(=O)(=O)c4ccc(Br)cc4)CC3)ccc2[N+](=O)[O-])n1`, the inhibition was 13.5%.

As for `C=CCn1c(SC/C=C/c2ccccc2)nnc1-c1sc(N)nc1C`, the inhibition is 13.7%.

In the case of `O=c1cc(CN2CCOCC2)c2c(ccc3ccccc32)o1`, the inhibition is 1.2%.

On to `COc1cccc(NC(=O)Nc2ccc3nsnc3c2)c1`, for which the inhibition was 1.7%.

Consider `CCOC(=O)c1sc(=S)n(-c2ccccc2OC)c1N`, for which the inhibition is 21.8%.

On to `Cc1cc(C)cc(-n2cc(C(=O)O)c(=O)cc2C)c1`, for which the inhibition was 5.3%.

Take `Cc1cccnc1Nc1nc(-c2ccc(O)cc2)cs1`: the inhibition was -10.5%.

As for `Clc1ccccc1Sc1cnc2ccccc2n1`, the inhibition is 0.9%.

Turning to `CNS(=O)(=O)c1cnccc1N1CCN(C)CC1`, the inhibition was 9.4%.

As to `O=C(CSc1ccc(-c2ccccn2)nn1)c1ccc(F)cc1`, the inhibition is 62.5% (active).

As to `Nc1ccc(N2CCCCC2)cc1N1CCCCC1`, the inhibition was 61.7% (active).

With `COCCn1c(Cc2ccccc2)nnc1SCC(=O)Nc1cc(C)on1`, the inhibition was 3.8%.

As to `Cc1cccc(C2(c3cccc(C)c3)CC2C(=O)NCC2CCCO2)c1` (configuration not stated), the inhibition is -4.2%.

On to `Oc1ccc(/C=N/NC(=S)Nc2cccnc2)cc1O`, for which the inhibition is 43.5%.

As to `Nn1c(SCC(=O)Nc2ccc3c(c2)OCO3)nnc1C1CC1`, the inhibition is 5.7%.

`O=C(c1cc(-c2ccco2)on1)N1CCOCC1`: the inhibition was 20.8%.

In the case of `CCN(CC)CCNCc1ccc(-c2ccc(Cl)cc2)o1`, the inhibition is -7%.

Consider `CC[n+]1ccc(C)c2cc(P(=O)(c3ccccc3)c3ccccc3)ccc21`, for which the inhibition is -16%.

As for `Cc1c(C(=O)OC(C)C(C)C[N+](C)(C)C)oc2ccccc12` (configuration not stated), the inhibition is 1.7%.

`Cc1ccc(S(=O)(=O)NCC(=O)N(CC(=O)NC(C)(C)C)Cc2cccs2)cc1`: the inhibition was -16%.

For the molecule `Clc1nssc1=Nc1ccccc1`, the inhibition is 57% (active).

With `CCC(NC(C)C)C(O)c1ccc(O)c2[nH]c(=O)ccc12` (configuration not stated), the inhibition is 4.3%.

In the case of `O=C1Nc2ccccc2C12Nc1ccccc1S2` (configuration not stated), the inhibition was 58.7% (active).

In the case of `CC1=CC(=O)C=C(C)C1=NOc1ccccc1[N+](=O)[O-]`, the inhibition was 25.5%.

`COCCN=c1scc(-c2ccccc2)n1/N=C/c1c[nH]c2ccccc12`: the inhibition was 25.3%.

Consider `CN(/N=C/c1ccc(Br)o1)C1=NS(=O)(=O)c2ccccc21`, for which the inhibition was -7.5%.

With `CC(C)=CC(=O)OCC(=O)Nc1ccc(Cl)cn1`, the inhibition is 7%.

As for `COC(=O)/C=C1\SC(=NC(=O)c2ccc(C)cc2)NC1=O`, the inhibition is 3.6%.

As to `COc1cc(OC)cc(-n2nnnc2SCC(=O)Nc2ccc(C(C)=O)cc2)c1`, the inhibition is 5.1%.

As for `O=c1[nH]c2ccc(N=Cc3c(O)ccc4cc(Br)ccc34)cc2[nH]1`, the inhibition was 64.6% (active).

Consider `CCOc1cc(/C=C2\C(=O)N(Cc3ccco3)C(C)=C2C(=O)OC)ccc1O`, for which the inhibition is 27.7%.

In the case of `COc1ccc2[nH]c(=O)c(CN(Cc3cccs3)C(=S)Nc3ccccc3)cc2c1`, the inhibition is 22.8%.

For the molecule `COC(=O)c1ccc(COC(=O)C23CC4CC(CC(O)(C4)C2)C3)o1`, the inhibition is 1.1%.

Turning to `CCN(CCC(=O)Nc1cc(OC)cc(OC)c1)Cc1ccccc1`, the inhibition is 6.5%.

With `CCC(C)c1ccccc1NC(=O)Cc1coc2cc3c(cc12)CCC3` (configuration not stated), the inhibition was 19.4%.

`C/C(=N\NC(=O)COc1ccc(C(C)(C)C)cc1)c1ccc2c(c1)OCCO2`: the inhibition is 19%.

On to `CCC(c1nnnn1Cc1cccs1)N1CCN(C2CCCC2)CC1` (configuration not stated), for which the inhibition is 0%.

As for `Nc1ccc2nc[nH]c2c1`, the inhibition is -17.5%.

With `COc1ccc(NC(=O)CCCn2c(=O)c3sccc3n(Cc3ccccc3C)c2=O)cc1`, the inhibition is 6.6%.

On to `Oc1ccc(CNc2ccccc2)c2cccnc12`, for which the inhibition is 50.5% (active).

As to `Cn1c(=O)n(Cc2ccc(F)cc2)c(=O)c2c1nc1n2CCCN1C1CCCCC1`, the inhibition is 6%.

Regarding `Nc1ccc2nn(-c3ccccc3)nc2c1`, the inhibition was 35.7%.

Consider `O=C(CCNC(=O)c1ccccc1Cl)Nc1ccc(Br)c(C(F)(F)F)c1`, for which the inhibition was 15%.

Consider `CC(=O)c1c(C)[nH]c(C(=O)OCC(=O)Nc2cc(Cl)ccc2[N+](=O)[O-])c1C`, for which the inhibition was 9.3%.

Consider `Nc1c(C(=O)N2CCCCC2)sc(=S)n1-c1ccccc1`, for which the inhibition was 57.7% (active).

Take `CC(C)CC(C(=O)NC1CCCCC1)N(Cc1cccs1)C(=O)c1snc(C(N)=O)c1N` (configuration not stated): the inhibition is 101% (active).

Consider `C[n+]1ccccc1C1CCCC/C1=N\Nc1ccc([N+](=O)[O-])cc1[N+](=O)[O-]` (configuration not stated), for which the inhibition was -5.6%.

With `OC1(c2ccc(F)cc2)CCN(Cc2ccccc2)C1` (configuration not stated), the inhibition was -8.8%.

Regarding `Cc1ccc(S(=O)(=O)c2ccc(C)cc2)cc1`, the inhibition was -0.6%.

Consider `CSc1ccc(/C=C/C(=O)c2ccc(NC(=O)Cc3ccccc3)cc2)cc1`, for which the inhibition was 15.3%.

Take `COc1ccc(S(=O)(=O)NC(CC(=O)NCCc2ccc(OC)c(OC)c2)C(C)C)cc1` (configuration not stated): the inhibition was -5%.

Consider `Oc1ccccc1C(=S)N1CCN(c2cccc(Cl)c2)CC1`, for which the inhibition is 22.1%.

`CC1=NOC(=O)/C1=C/c1ccc(-c2ccc(Cl)cc2)o1`: the inhibition is 21.9%.

Consider `CCC(C)C(=O)N1c2ccccc2C(=C2SC(C(=O)OC)=C(C(=O)OC)S2)C(=S)C1(C)C` (configuration not stated), for which the inhibition is 63.8% (active).

As to `COc1ccccc1NS(=O)(=O)c1cc(NC(=O)Nc2ccc(Cl)cc2Cl)ccc1N1CCCCC1`, the inhibition is 2%.

For `Cc1ccc(-n2c(=O)[nH]c3ncccc3c2=O)cc1`, the inhibition was 12.9%.

Consider `Oc1ccc(C=Nc2ccc3ncccc3c2)c(O)c1`, for which the inhibition was 68.4% (active).

`COc1ccc(/C=C(/NC(=O)c2ccccc2)C(=O)N/N=C/c2ccncc2)c(OC)c1`: the inhibition was 18.6%.

Consider `Brc1cccc(-c2nnc3sc(CN4CCC5(CC4)OCCO5)cn23)c1`, for which the inhibition was 101% (active).

In the case of `Cc1ccccc1NS(=O)(=O)c1ccc(C(=O)OCC(=O)NCC(C)C)cc1`, the inhibition is -11.1%.

On to `Clc1ccc(CSc2ncn[nH]2)cc1`, for which the inhibition was 7.1%.

On to `COc1cc(NC(C(=O)Nc2cccc(C(C)=O)c2)c2ccccc2)cc(OC)c1OC` (configuration not stated), for which the inhibition was 16.5%.

In the case of `CCn1c(COc2c(C)cccc2C)nnc1SCC(=O)N1CCN(c2ccccc2)CC1`, the inhibition was 8.2%.

In the case of `Cc1nnc(SCC(=O)N2CC(=O)Nc3ccccc32)n1C`, the inhibition was -5.6%.

`CCOC(=O)c1c(-c2ccc(F)cc2)cn2ccccc12`: the inhibition is 4.3%.

`COc1cc(C(=O)O)nc2ccccc12`: the inhibition was 26.7%.

As for `CCCCN=C1C([N+](=O)[O-])=CC=C2C1=NC1(CCCCC1)N2O`, the inhibition was 31.3%.
